This note sets out measurements from PubChem BioAssay (NCATS).

Inconclusive results are not listed. Calls of active or inactive are those of the source. Unless noted, calls come from the whole dose curve; as a rule, active = well fitted curve in the direction sought with a large enough effect; inconclusive = small, poorly fitted or top-dose-only effect, or another doubt; inactive = no such curve, though single readings can be large; an effect the other way counts as inactive or inconclusive.

Test [1] in a line: qHTS Assay for Identification of Small Molecule Inducers of Hypoxia Response (AID 2120; active = well fitted curve in the direction sought with a large enough effect in the signal ratio, with a control signal flat, not every such curve was filed as active; the % refers to the signal ratio). The essentials:
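HRE-bla ME-180 cells in Opti-MEM with 0.5% dialyzed FBS, pre-plated 4-5 h, then compound titration for 17 h at 37 degrees Celsius. CCF4 loaded 2.5 h at room temperature; 460/530 nm ratio gave %Activity and AC50 for induction.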

Test [2] in a line: qHTS for differential inhibitors of proliferation of Plasmodium falciparum line 7G8 (AID 1815).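 Note: parasite growth measured after three days of incubation.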 Note: potency is the fitted concentration of half-maximal effect.
Test [3] in a line: qHTS for differential inhibitors of proliferation of Plasmodium falciparum line GB4 (AID 1816).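 Note: parasite growth measured after 72 h incubation.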 Note: potency is the fitted concentration of half-maximal effect. Conditions: Potency: Plasmodium falciparum GB4 proliferation inhibition.
Test [4] can be described thus: qHTS for differential inhibitors of proliferation of Plasmodium falciparum line 3D7 (AID 1876). Note: potency is the fitted concentration of half-maximal effect.
Test [5] in a line: qHTS for differential inhibitors of proliferation of Plasmodium falciparum line D10 (AID 1877).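 Note: parasites grown with compound for 72 h before DNA staining.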 Note: potency is the fitted concentration of half-maximal effect.
The nature of test [6]: qHTS for differential inhibitors of proliferation of Plasmodium falciparum line W2 (AID 1883).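 Note: parasites grown with compound for 72 h before lysis and staining.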 Note: potency is the fitted concentration of half-maximal effect. Conditions: Potency: Plasmodium falciparum W2 proliferation inhibition.
Test [7] can be described thus: qHTS for differential inhibitors of proliferation of Plasmodium falciparum line HB3 (AID 1886).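 Note: parasites grown with compound for 72 h before SYBR Green readout.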 Note: potency is the fitted concentration of half-maximal effect. Conditions: Potency: Plasmodium falciparum HB3 proliferation inhibition.
The target in test [8] is Ferritin light chain (Equus caballus) (UniProt P02791). Description: qHTS Validation Assay for Identification of Novel General Anesthetics (AID 2323). An outline of the steps:
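Apoferritin from horse spleen (10 uM) was mixed with 1-aminoanthracene at 50% saturation in PBS, then compounds were added. After 10 min at room temperature, fluorescence was read (ex 380 nm, em 535 nm) and normalized to free-probe and complex controls.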

The target of test [9] is ATP-dependent DNA helicase Q1 (Homo sapiens) (UniProt P46063). As to the kind of experiment: qHTS Validation Assay for Inhibitors of RecQ-Like Dna Helicase 1 (RECQ1) (AID 2353). An outline of the steps:
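50 nM RECQ1T1 preincubated 15 min with compound in Tris pH 8.0 buffer with MgCl2, DTT, Tween-20 and 2.5 ug/ml poly(dI-dC); started with 200 nM TAMRA/BHQ-2 forked duplex and 2 mM ATP. Unwinding read as fluorescence (525/598 nm), two reads 2 h apart.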

A short description of test [10]: Cytometric Cell-Based qHTS for Inhibitors of the mTORC1 Signaling Pathway in MEF (Tsc2-/-, p53-/-) Cells (AID 2660).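 Note: Tsc2 and p53 null MEFs carrying empty vector with compound for 24 h; percent of cells above a phospho-rpS6 to PI ratio cutoff in each well.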 The essentials: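 Percent of cells positive for normalized phospho-S6 staining is reported, with the cutoff set from rapamycin (7.5 nM) versus DMSO wells. Tsc2-/-, p53-/- MEFs received compound for 24 hrs.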
Test [11] in a line: High Content Imaging Cell-Based qHTS for Inhibitors of the mTORC1 Signaling Pathway in MEF (Tsc2-/-, p53-/-) Cells (AID 2666).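 Note: percent of cells scored positive for phospho-rpS6 Ser235/236 immunostaining by imaging.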 The note with it: at 38.3 µM (top of the series). The essentials: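 Cells were plated, dosed with compound after 24 hrs, and incubated another 24 hrs at 37 degree Celsius. Fixed cells were immunostained for phospho-rpS6 Ser235/236 and counterstained, and the normalized signal was scored as % active cells against rapamycin and DMSO controls.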

A short description of test [12]: High Content Imaging Cell-Based qHTS for Inhibitors of the mTORC1 Signaling Pathway in MEF Cells (AID 2667). Note: potency is the fitted concentration of half-maximal effect. An outline of the steps:
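Immunofluorescence for rpS6 phosphorylation in MEFs of Tsc2-/-, p53-/- background rescued with WT Tsc2. Compound exposure lasted 24 hrs. Inhibition was scored against rapamycin-treated control wells.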

The nature of test [13]: Cytometry Cell-Based qHTS for Inhibitors of the mTORC1 Signaling Pathway in MEF cells (AID 2668). Note: potency is the fitted concentration of half-maximal effect. An outline of the steps:
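Pathway inhibition in WT Tsc2-rescued Tsc2-/-, p53-/- MEFs is measured as the Alexa-488 phospho-rpS6 to propidium iodide intensity ratio after 24 hrs of compound at 37 degree Celsius. PI-stained cell number gives viability.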

Test [14] is described as follows: Validation screen for small molecules that induce DNA re-replication in MCF 10A normal breast cells (AID 463097). Note: nearly all actives have a fitted effect of over 60% in size. The essentials: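 DNA re-replication was detected as a rise in nuclei with elevated Hoechst fluorescence after a 48 hr compound exposure of MCF 10A cells at 37 C.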
The target in test [15] is Ubiquitin carboxyl-terminal hydrolase 2 (Homo sapiens) (UniProt O75604). As to the kind of experiment: qHTS Validation Assay for Inhibitors of Ubiquitin-specific Protease USP2a Using CHOP2 as the Reporter (AID 463106). An outline of the steps: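 10nM USP2 core + cpd, 30min RT; add 25nM Ub-CHOP2/25nM substrate; 60min RT; FI 485/531nm. Buffer Tris pH 8.0, CaCl2, BME, CHAPS. Norm. to NEM = 100% inhibition; time-zero read flags fluorescent artifacts.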

Test [16] has as its target DNA polymerase III PolC-type (Bacillus subtilis (strain 168)) (UniProt P13267). As to the kind of experiment: qHTS Validation Assay for the Inhibitors of DNA Replication in Gram-Positive Bacteria (AID 485295).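 Note: reconstituted holoenzyme with PolC plus beta clamp SSB and primase; PicoGreen fluorescence of double-stranded DNA made on primed circular M13 template.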 An outline of the steps: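 Primed replication of single-stranded M13Gori by a four-protein B. subtilis holoenzyme is measured at room temperature. Double-stranded product is quantified by PicoGreen fluorescence after an EDTA stop; inhibition is scaled between DMSO and EDTA controls.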

Test [17] is described as follows: qHTS Validation Assay to Find Inhibitors of Chronic Active B-Cell Receptor Signaling (AID 485345; active = well fitted curve in the direction sought with a large enough effect in the main read-out, with a control signal flat, not every such curve was filed as active). An outline of the steps: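 Read-out: ratio of filter-corrected green (IkappaBalpha fusion) to red (native) luciferase signal in doxycycline-induced TMD8 cells after 4 h at 37C. Titration spanned 46 uM–3 nM; Data were normalised to basal cells and 10 uM MG-132 wells.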

Test [18] addresses Beta-2 adrenergic receptor (Homo sapiens) (UniProt P07550). Description: qHTS validation assay of beta-arrestin-biased ligands of beta2-adrenergic receptor (AID 485366). The essentials:
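Luminescence from a tTA-responsive luciferase, induced when recombinant beta-arrestin is recruited to recombinant beta2-AR, served as the agonism signal. Cells were exposed to compound for 18 hr at 37 degrees C; titrations spanned up to 46 microM.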

A short description of test [19]: qHTS Assay for Modulators of Human Peripheral Myelin Protein 22 (PMP22) Expression/Activity (AID 1967; active = well fitted curve in the direction sought with a large enough effect in the signal ratio; the % refers to the signal ratio). An outline of the steps: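 Quantitative HTS in a mouse Schwann cell line expressing dual click beetle luciferases: Pmp22 promoter (green) and control EF-alpha promoter (red). After 24h treatment, corrected green/red signal ratio gave %Activity relative to untreated cells.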

In test [20] the target is RecQ-like DNA helicase BLM (Homo sapiens) (UniProt P54132). Description: qHTS Validation Assay for Inhibitors of Bloom's syndrome helicase (BLM) (AID 2364). An outline of the steps:
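Forked 20-bp duplex substrate (200 nM, TAMRA/BHQ-2) plus 2 mM ATP added after 15 min compound preincubation with 50 nM enzyme, pH 8.0, poly(dI-dC) 2.5 ug/ml. Strand separation followed by fluorescence (525/598 nm) over 2 h, normalized to enzyme-free and DMSO controls.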

Sequence of Ubiquitin carboxyl-terminal hydrolase 2 (Homo sapiens) (O75604 whole entry, looked up): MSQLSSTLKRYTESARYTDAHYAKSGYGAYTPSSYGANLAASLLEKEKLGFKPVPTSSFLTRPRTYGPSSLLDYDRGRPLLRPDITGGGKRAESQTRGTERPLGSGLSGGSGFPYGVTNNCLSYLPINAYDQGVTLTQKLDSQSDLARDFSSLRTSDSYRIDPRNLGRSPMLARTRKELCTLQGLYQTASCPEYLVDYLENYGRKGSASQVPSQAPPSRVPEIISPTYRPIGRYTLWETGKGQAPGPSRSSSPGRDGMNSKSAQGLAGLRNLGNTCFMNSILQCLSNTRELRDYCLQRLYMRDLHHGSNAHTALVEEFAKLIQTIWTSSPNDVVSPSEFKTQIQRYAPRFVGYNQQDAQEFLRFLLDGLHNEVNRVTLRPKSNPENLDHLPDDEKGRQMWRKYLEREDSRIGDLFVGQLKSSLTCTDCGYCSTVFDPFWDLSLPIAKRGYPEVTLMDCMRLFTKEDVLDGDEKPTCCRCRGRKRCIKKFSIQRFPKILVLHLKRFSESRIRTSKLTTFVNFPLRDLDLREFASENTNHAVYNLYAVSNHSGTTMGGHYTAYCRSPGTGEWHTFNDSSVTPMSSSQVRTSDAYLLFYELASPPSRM
Sequence of Beta-2 adrenergic receptor (Homo sapiens) (P07550 whole entry, looked up): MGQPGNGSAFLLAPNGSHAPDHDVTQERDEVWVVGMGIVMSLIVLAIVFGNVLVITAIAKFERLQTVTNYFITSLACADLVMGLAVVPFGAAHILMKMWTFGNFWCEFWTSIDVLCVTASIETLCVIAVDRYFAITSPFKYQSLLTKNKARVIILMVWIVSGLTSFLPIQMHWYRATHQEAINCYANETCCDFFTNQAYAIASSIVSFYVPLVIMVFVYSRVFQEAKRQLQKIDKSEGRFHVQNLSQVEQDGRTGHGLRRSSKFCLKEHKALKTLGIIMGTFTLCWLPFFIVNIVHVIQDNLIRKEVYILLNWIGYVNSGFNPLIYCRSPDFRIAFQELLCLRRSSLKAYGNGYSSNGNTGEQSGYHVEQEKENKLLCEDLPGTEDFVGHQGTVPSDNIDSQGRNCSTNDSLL
Sequence of Ferritin light chain (Equus caballus) (P02791 2-175 limits assumed): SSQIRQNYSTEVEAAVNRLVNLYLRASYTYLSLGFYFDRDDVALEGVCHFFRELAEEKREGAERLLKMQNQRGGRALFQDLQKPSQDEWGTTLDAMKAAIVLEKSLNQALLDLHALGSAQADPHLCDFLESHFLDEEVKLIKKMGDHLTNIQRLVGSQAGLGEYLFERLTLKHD
Sequence of ATP-dependent DNA helicase Q1 (Homo sapiens) (P46063 whole entry, looked up): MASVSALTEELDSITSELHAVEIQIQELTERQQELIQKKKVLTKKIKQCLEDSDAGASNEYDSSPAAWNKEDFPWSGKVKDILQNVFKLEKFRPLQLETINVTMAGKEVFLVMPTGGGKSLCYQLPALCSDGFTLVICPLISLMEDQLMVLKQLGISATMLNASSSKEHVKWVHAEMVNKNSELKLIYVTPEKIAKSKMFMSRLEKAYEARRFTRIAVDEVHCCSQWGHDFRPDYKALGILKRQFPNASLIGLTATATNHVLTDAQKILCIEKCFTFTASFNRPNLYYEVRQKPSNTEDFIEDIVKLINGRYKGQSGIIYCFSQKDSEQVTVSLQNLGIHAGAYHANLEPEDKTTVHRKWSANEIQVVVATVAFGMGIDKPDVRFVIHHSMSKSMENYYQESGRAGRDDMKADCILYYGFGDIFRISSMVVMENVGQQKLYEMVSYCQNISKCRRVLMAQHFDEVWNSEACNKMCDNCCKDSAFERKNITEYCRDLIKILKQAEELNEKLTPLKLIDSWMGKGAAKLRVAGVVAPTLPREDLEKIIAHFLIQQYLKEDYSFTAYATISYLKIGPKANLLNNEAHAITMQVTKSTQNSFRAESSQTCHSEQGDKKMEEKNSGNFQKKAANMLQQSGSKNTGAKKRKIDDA
Sequence of DNA polymerase III PolC-type (Bacillus subtilis (strain 168)) (P13267 whole entry, looked up): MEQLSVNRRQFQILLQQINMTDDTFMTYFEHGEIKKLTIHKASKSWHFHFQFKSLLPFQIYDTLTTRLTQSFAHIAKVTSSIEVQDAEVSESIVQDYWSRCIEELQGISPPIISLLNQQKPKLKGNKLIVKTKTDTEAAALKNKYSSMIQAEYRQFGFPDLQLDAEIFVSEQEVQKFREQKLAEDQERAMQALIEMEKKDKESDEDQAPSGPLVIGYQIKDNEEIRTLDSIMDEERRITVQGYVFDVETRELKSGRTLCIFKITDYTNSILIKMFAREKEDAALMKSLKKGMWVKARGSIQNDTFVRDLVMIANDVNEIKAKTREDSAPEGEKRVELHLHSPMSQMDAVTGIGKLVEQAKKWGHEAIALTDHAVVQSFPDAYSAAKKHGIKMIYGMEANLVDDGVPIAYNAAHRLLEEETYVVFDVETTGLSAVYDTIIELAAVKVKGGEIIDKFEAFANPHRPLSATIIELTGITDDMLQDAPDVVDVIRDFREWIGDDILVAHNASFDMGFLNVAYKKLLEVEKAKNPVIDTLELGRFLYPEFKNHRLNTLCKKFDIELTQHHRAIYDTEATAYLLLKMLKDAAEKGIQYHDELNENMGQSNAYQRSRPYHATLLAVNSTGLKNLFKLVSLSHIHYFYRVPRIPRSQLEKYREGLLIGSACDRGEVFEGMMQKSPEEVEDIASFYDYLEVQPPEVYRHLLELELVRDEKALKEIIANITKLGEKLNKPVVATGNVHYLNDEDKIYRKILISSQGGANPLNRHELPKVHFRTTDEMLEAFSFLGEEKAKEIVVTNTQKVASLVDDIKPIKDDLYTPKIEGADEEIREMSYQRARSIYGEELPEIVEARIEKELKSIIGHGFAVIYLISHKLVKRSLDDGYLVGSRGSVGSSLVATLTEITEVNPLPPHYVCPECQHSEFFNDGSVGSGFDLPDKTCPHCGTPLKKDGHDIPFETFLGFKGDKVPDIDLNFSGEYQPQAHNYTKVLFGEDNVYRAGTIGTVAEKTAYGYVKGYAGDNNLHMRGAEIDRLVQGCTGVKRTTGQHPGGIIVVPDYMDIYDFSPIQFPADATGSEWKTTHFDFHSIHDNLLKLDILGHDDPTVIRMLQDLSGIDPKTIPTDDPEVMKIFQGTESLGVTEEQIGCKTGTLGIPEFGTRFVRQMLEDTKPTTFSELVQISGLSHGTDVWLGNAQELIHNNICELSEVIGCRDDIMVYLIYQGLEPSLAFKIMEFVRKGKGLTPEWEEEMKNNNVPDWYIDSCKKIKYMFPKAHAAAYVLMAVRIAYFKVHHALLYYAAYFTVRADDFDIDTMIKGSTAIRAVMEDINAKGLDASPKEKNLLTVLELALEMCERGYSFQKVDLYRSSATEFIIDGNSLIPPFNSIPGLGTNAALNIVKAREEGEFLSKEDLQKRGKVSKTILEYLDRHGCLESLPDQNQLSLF
Sequence of RecQ-like DNA helicase BLM (Homo sapiens) (P54132 whole entry, looked up): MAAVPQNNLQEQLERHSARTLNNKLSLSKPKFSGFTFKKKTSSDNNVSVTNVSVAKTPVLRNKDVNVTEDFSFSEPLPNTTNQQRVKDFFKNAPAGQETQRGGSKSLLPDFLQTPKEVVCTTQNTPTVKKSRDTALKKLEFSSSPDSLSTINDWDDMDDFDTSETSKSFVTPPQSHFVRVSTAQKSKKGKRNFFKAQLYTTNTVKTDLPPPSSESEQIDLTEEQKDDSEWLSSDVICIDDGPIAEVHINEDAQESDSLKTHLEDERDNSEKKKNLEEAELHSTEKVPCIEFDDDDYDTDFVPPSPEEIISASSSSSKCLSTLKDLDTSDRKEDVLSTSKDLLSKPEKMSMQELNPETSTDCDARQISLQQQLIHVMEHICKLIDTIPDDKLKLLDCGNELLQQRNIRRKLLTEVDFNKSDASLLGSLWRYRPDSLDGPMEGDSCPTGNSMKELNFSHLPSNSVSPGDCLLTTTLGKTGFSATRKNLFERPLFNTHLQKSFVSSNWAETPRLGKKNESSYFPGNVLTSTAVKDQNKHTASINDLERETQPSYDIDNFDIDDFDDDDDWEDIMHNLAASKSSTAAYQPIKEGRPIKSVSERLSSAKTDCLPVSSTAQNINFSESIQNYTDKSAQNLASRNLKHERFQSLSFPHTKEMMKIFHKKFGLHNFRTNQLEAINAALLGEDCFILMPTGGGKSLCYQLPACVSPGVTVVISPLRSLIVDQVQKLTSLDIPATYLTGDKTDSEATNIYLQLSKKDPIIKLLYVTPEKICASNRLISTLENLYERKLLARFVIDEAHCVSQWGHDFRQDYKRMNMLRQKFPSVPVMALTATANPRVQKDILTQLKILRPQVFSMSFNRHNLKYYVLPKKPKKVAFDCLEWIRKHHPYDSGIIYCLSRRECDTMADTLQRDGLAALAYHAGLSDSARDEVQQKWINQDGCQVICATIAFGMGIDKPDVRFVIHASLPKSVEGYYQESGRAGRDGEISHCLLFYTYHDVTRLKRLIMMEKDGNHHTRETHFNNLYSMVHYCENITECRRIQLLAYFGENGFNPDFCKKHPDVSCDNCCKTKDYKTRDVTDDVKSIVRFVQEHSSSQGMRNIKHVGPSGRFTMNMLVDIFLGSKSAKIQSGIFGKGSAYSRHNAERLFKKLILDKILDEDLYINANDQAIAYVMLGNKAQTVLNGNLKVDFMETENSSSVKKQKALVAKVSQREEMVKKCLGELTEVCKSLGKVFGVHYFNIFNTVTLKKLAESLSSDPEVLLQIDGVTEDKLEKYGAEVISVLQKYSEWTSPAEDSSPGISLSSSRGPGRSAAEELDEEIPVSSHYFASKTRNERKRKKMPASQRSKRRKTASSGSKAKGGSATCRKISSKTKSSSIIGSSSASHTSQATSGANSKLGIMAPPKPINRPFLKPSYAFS

In the case of `O=C(O)CCCCC(=O)O`, in test [1], the molecule was called inactive.

`C[N+]1(CCCCC[N+]2(C)CCCC2)CCCC1`: the Potency entry in test [2], in [3], in test [4], in test [5], in test [6] and in test [7] was “inactive” throughout. Besides, the Potency entry in test [12], in [13] and in test [16] was “inactive” each time. Also, the molecule was classed as inactive in [8], in test [9], in [10], in test [11], in test [14] and in test [15]. In addition, the call in [17] and in test [18] was inactive.

`COc1cc(NS(C)(=O)=O)ccc1Nc1c2ccccc2nc2ccccc12`: the Potency was 1 µM (active) in [2]; 0.891 µM (active) in [3]; 0.891 µM (active) in [4]; 1.41 µM (active) in test [5]; 1 µM (active) in test [6]; 1.41 µM (active) in [7]. For the same molecule, the Potency is 3.69 µM (active) in test [12] and 0.521 µM (active) in [13]. Further, the call in test [8], in test [11], in [15] and in test [18] was inactive.

Regarding `C1CCc2nnnn2CC1`, the Potency result in test [2], in test [3], in test [4], in [5], in test [6] and in test [7] was “inactive” in each case. Besides, the Potency result in [12], in test [13] and in test [16] was “inactive” each time. Moreover, the molecule was classed as inactive in test [19], in test [8], in test [9], in [10], in [14] and in [15]. For the same molecule, the molecule was called inactive in [17] and in test [18].

For `CC(=O)O[C@]1(C(C)=O)CC[C@H]2[C@@H]3C[C@H](C)C4=CC(=O)CC[C@]4(C)[C@H]3CC[C@@]21C`, the outcome in test [1] was inactive.

Turning to `N[C@@H](Cc1cnc[nH]1)C(=O)O`, the Potency result in [2], in test [3], in [4], in test [5], in test [6] and in [7] was “inactive” in each case. Also, the Potency result in test [12], in test [13] and in test [16] was “inactive” in each case. Also, the molecule was classed as inactive in [19], in test [8], in test [9], in test [10], in test [11] and in [14]. Moreover, the result in test [15], in test [17] and in [18] was inactive.

On to `O=C(O)c1cc2cc(Cc3cccnc3)ccc2o1`, for which the Potency result in [2], in test [3], in [4], in test [5], in test [6] and in test [7] was “inactive” in each case. Further, the Potency entry in [12], in [13] and in test [16] was “inactive” in each case. Also, the outcome in [19], in [8], in [9], in test [10], in test [11] and in test [14] was inactive. The call in [15], in test [17] and in test [18] was inactive.

For the molecule `CC(O)C(=O)O` (stereo unspecified), the call in [1] was inactive.

For the molecule `CC(=O)O[C@H]1C[C@@H]2CC[C@@H]3[C@H](CC[C@@]4(C)[C@H]3C[C@H]([N+]3(C)CCCCC3)[C@@H]4OC(C)=O)[C@@]2(C)C[C@@H]1[N+]1(C)CCCCC1`, the outcome in [11], in test [15], in test [17] and in [18] was inactive. The Potency result in test [12], in test [13] and in test [16] was “inactive” each time.

Take `Nc1ccc(C(=O)O)cc1`: in test [1], the outcome was inactive.

Turning to `COC(=O)[C@H]1[C@H]2C[C@H]3c4[nH]c5ccccc5c4CCN3C[C@H]2CC[C@@H]1O`, the Potency result in [4], in [5], in [7], in test [12], in test [13] and in [16] was “inactive” throughout. The call in [8], in test [9], in [10], in [11], in test [14] and in [15] was inactive. The result in test [17] and in test [18] was inactive.

For the molecule `CN1C2CCC1CC(OC(=O)c1c[nH]c3ccccc13)C2` (stereo unspecified), the Potency is 7.08 µM (active) in test [2]; 11.2 µM (active) in test [3]; 10 µM (active) in [4]; 11.2 µM (active) in [5]; 8.91 µM (active) in test [6]. Besides, the molecule was called inactive in test [19], in [8], in test [9], in [20], in test [10] and in [11]. Also, the molecule was classed as inactive in test [14], in test [15], in [17] and in test [18]. For the same molecule, the Potency result in test [16] was “inactive”.

In the case of `CN=C(NC#N)Nc1ccc(C2=NNC(=O)CC2C)cc1` (stereo unspecified), the Potency result in test [3], in test [4], in [5], in test [6] and in test [7] was “inactive” each time. For the same molecule, the outcome in test [8], in [9] and in test [14] was inactive.

For the molecule `N[C@H](CO)C(=O)O`, the Potency entry in test [2], in [3], in [4], in test [5], in [6] and in test [12] was “inactive” throughout. The Potency result in [13] and in test [16] was “inactive” in each case. The call in test [8], in test [9], in test [10], in test [11], in test [14] and in [15] was inactive. Further, the call in test [17] and in [18] was inactive.

Consider `CCCn1c(=O)[nH]c(=O)c2[nH]cnc21`, for which the Potency entry in test [2], in test [3], in [4], in test [5], in test [6] and in test [7] was “inactive” throughout. The Potency result in test [12], in test [13] and in [16] was “inactive” each time. The outcome in test [19], in [8], in test [9], in test [10], in test [11] and in [14] was inactive. The call in test [15], in test [17] and in test [18] was inactive.

With `COC1=CC(=O)C[C@@H](C)[C@]12Oc1c(Cl)c(OC)cc(OC)c1C2=O`, the call in test [1] was inactive.

Consider `O=C1CCC(c2ccc(-n3ccnc3)cc2)=NN1`, for which the Potency entry in test [2], in test [3], in test [4], in test [5], in test [6] and in [7] was “inactive” in each case. In addition, the Potency entry in test [12], in test [13] and in test [16] was “inactive” each time. The call in test [19], in test [8], in test [9], in [20], in test [10] and in test [11] was inactive. For the same molecule, the call in [14], in test [15], in [17] and in [18] was inactive.

With `CCCCCCc1ccc(O)cc1O`, in test [1], the molecule was classed as inactive.
